# Measured values published in PubChem BioAssay AID504408 (Broad Institute, 2011).
# Hit rate of the full screen: of about 300,000 compounds, about 5,200 (1.7%) were called active. The sample holds actives, similar compounds and a random draw of the others, so the mix is not that of the screen. Values without a mark were called inactive.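 The calls were made as follows: active = mean replicate activation of at least 50% with a set share of replicates each reaching 50%; inconclusive = only one of those two conditions met; inactive = mean below 50% and too few replicates reaching it.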
# Assay: HSF-1 response element luciferase induction – NIH3T3-HGL cells, MG132 stress, luminescence, single point, primary screen (AID 504408);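 also: 0% = median of the neutral control wells and 100% = twice that signal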
# Conditions: NIH3T3-HGL HSF-1 luciferase reporter, MG132, 8 h; at 9 µM; stronger effect = higher value; 100% = twice DMSO control signal
row,Compound,activation
1,Cc1ccc(C(=O)NNC(=O)c2ccncc2)cc1S(=O)(=O)N1CCCCC1,-9.07%
2,Cc1cc(C)n2nc(C(=O)OC(C)C(=O)c3cc(C)c(C)cc3C)nc2n1 (stereo unspecified),4.08%
3,Cc1ccc(-n2nc(C)c(/C=N/NC(=O)c3cccs3)c2Cl)cc1,-8.54%
4,O=C(OCc1ccc(-c2ccccc2)cc1)c1cccc(O)c1,6.99%
5,O=C(c1ccc(Cl)s1)N(Cc1nnc(-c2ccccc2Cl)o1)C1CC1,19.5%
6,O=C(CN1C(=O)NC2(CCCC2)C1=O)OCCOc1ccc(F)cc1,3.21%
7,O=C(/C=C/c1ccc(Cl)cc1)Nc1ccc(Br)cn1,6.81%
8,CCOC(=O)c1c(C)[nH]c(C(=O)OCC(=O)c2ccc(OC)cc2OC)c1C,-6.52%
9,CCc1ccccc1N(CC(=O)NCCSCc1ccco1)S(C)(=O)=O,6.86%
10,CCCCCN1CC(O)=C(c2nc(-c3ccc(Cl)cc3)cs2)C1=N,-2.24%
11,CN(CC(=O)Nc1cccc(F)c1)C(=O)C1CC(=O)N(CCc2ccccc2)C1 (stereo unspecified),-1.17%
12,COc1ccc2c(c1)CCc1c(C(=O)N3CCCC3)noc1-2,54.9% (active)
13,Cc1ccccc1CSCC(=O)NC(=O)NC(C)(C)C,5.08%
14,CCCN(CC(=O)Nc1ccccc1OC)C(=O)CCC(=O)c1ccc(F)cc1,-3.54%
15,O=C(O)CCCCc1nc2ccccc2s1,13%
16,CCc1ccc(CN2C(=O)c3ccccc3C2C(=O)NCC2CCCO2)cc1 (stereo unspecified),62.2% (active)
17,COC(=O)c1sccc1NC(=O)COc1ccc(Cl)cc1,65.1% (active)
18,CC(=O)c1sc(N/N=C\c2ccc(C)cc2)nc1C,38.3%
19,COc1ccc(S(=O)(=O)N2CCOCC2)cc1NC(=O)CSc1ncnc2ccccc12,72.7% (active)
20,CCOc1ccc(NC(=S)N2CCC(N(C)CC3CCCO3)CC2)cc1 (stereo unspecified),-6.15%
21,Cc1ccc(C2=NN(C(=O)CSc3nc(N)cc(N)n3)C(c3ccco3)C2)cc1 (stereo unspecified),22.7%
22,Cc1ccc(C)c(C(C)NC(=O)C2CCCO2)c1 (stereo unspecified),2.29%
23,CN(C(=O)CN1C(=O)NC(C)(CCc2ccccc2)C1=O)c1ccccc1 (stereo unspecified),5.79%
24,COc1ccc(OCCCC(=O)OC(C)C(=O)Nc2ccccc2[N+](=O)[O-])cc1 (stereo unspecified),10.9%
25,CC1C(=O)N2CCCc3cc(S(=O)(=O)NCc4ccc(F)cc4)cc1c32 (stereo unspecified),5.48%
26,O=C(Cc1c(O)c2ccccc2[nH]c1=O)NCc1ccccc1,55.5% (active)
